Bioassay records deposited in PubChem by National Center for Advancing Translational Sciences (NCATS).
In the library only some 21% were active in any assay of this set; here they are far more common.
Pf growth 48h – P. falciparum growth inhibition at 48 hours (one generation); P. falciparum luciferase growth in erythrocytes, 48 h; Potency, µM (doses to about 28.7 µM), without a hit: top-dose activity change, negative = inhibition, most hits filed as inhibitors; 5.9% of 310,000 active; AID 504832; note: potency is the fitted concentration of half-maximal effect; % is set by controls: 0 for no effect and ±100 for the full control effect
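A one-generation exposure of luciferase-tagged malaria parasites in RPMI 1640/Albumax erythrocyte culture, 37 C and 5% CO2. Inhibition is inferred from decreased luminescence after adding detection reagent.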
Pf growth 96h – P. falciparum growth inhibition at 96 hour, primary screen for plastid delayed-death inhibitors; P. falciparum luciferase reporter growth, 96 h; Potency, µM (series often up to 28.7 µM), for inactives: at the highest dose activity change, negative = inhibition, usual class: inhibitors; 6.9% of 320,000 active; AID 504834; note: potency is the fitted concentration of half-maximal effect; % is set by controls: 0 for no effect and ±100 for the full control effect
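96 h incubation, 37 C, 5% CO2, of luciferase-reporter P. falciparum-infected RBCs (2% hematocrit, 0.05% parasitemia final) with test compounds; endpoint luminescence.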
Shiga toxin inh – Shiga toxin inhibition; AID 2315; Vero cells, Shiga toxin protein synthesis inhibition reporter; inhibition, % at 38.7 µM; 9.2% of 290,000 active; in the data active = inhibition mostly above about 28%, no sharp cut-off; inactive = mostly below about 43%; note: 0% is about no effect
NS1 inh – influenza NS1 inhibition; Potency, µM (titrated, usually from 46.1 µM), inactives show at the highest dose activity, positive = more growth; AID 2326; 0.4% of 270,000 active; calls by dose curve; note: potency is the fitted concentration of half-maximal effect; actives are rising curves; nearly all actives have a fitted effect of over 50% in size
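In this qHTS, NS1 from influenza A is expressed in budding yeast, where it slows growth. Cells are switched from glucose to 2% galactose medium (pH 6.0, -URA), treated with compound, and growth recovery is read at OD600.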
Cycloheximide cs – counter-screen for Shiga toxin inhibitors: cycloheximide protein synthesis inhibition | cell reporter, cycloheximide protein synthesis inhibition counterscreen | AID 2314 | max response, % | 12% of 300,000 active; in the data active = max response mostly above about 13%, no sharp cut-off; inactive = mostly below about 14%; note: read at 38.3 µM for the half of the compounds with a filed dose; 0% is about no effect
Sm TGR inh – S. mansoni TGR enzyme inhibition. Q962Y6. purified TGR, DTNB reduction, TNB absorbance 405 nm. Potency, µM (series often up to 114 µM), inactives show at the highest dose activity change, negative = inhibition, most hits filed as inhibitors. 3% of 360,000 active. AID 485364; note: potency is the fitted concentration of half-maximal effect; % is set by controls: 0 for no effect and ±100 for the full control effect; nearly all actives have a fitted effect of over 60% in size
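Kinetic colorimetric format: TGR-catalysed, NADPH-driven DTNB reduction monitored via TNB absorbance. Enzyme dispensed at 20 nM; compound exposure 15 min at room temperature before reaction start.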
Numbers without * were called inactive; i = inactive; ? = inconclusive; · = no result shown; [ ] = remark or other dose. Unless noted, calls come from the whole dose curve; as a rule, active = well fitted curve in the direction sought with a large enough effect; inconclusive = small, poorly fitted or top-dose-only effect, or another doubt; inactive = no such curve, though single readings can be large; an effect the other way counts as inactive or inconclusive.

SMILES	Pf growth 48h	Pf growth 96h	Shiga toxin inh	NS1 inh	Cycloheximide cs	Sm TGR inh
Cc1cc(C)c(Cn2c(=O)n(Cc3ccccc3)c(=O)c3c(C)c(C)sc32)c(C)c1	·	·	·	·	·	-6%
O=C(N/N=C/c1c(O)n(CCc2ccc(F)cc2)c(=O)[nH]c1=O)c1ccncc1	5%	?	-1	·	15	?
CCNS(=O)(=O)c1ccc(NC(=O)Nc2ccc3c(c2)OCO3)cc1	-15%	4%	66	-4%	30*	-6%
Cc1onc(-c2ccc3c(c2)OCO3)c1-c1ccc2[nH]ccc2c1	-26%	?	22*	-88%	3	-25%
CC(=O)N(C1=C(N)C(=O)c2ccccc2C1=O)C(C)C	13µM*	9.3µM*	-12	·	2	7.1µM*
CCc1ccc2c(c1)C(c1ccc([N+](=O)[O-])cc1)=NNC(c1ccc(F)cc1)=N2	42%	?	63*	10%	24*	-4%
OCCN(CO)CO	·	·	·	-4%	·	·
COC(=O)[C@@]12CCCN1[C@H](c1ccc(SC3CCCCC3)cc1)[C@H]1C(=O)N(C)C(=O)[C@H]12	10µM*	?	·	·	·	-12%
CCCCc1ccc(NC(=O)CSc2nc3ccccc3nc2N2CCOCC2)cc1	·	·	·	·	·	-1%
CC(=O)c1c(C)[nH]c(C(=O)NC2=NCCS2)c1C	42%	20%	30*	-5%	17*	6%
Cc1ccc(OCC(=O)N/N=C\c2ccc(-c3cccc(C(=O)O)c3)o2)c(C)c1	51%	-19%	177*	-3%	74*	-27%
O=C(N/C(=C\c1cccs1)C(=O)N1CCCCCC1)c1ccccc1	?	9.3µM*	-17	-2%	-1	11%
CCOC(=O)Cn1c2ccccc2c2nc(C)sc21	23%	182%	19	·	-3	10%
CCc1cc2c(=O)c(-c3cscn3)coc2cc1O	88%	·	67*	-8%[9.22 µM]	31*	0%
Cc1cccc(NCc2nc3ccccc3n2C)c1	49%	·	85	-12%	34	-6%
O=c1cc(CNCCCO)c2ccccc2[nH]1	0%	3.7µM*	-19	?	-2	-6%
CCOC(=O)C1=C(CN2CCC(C(=O)OCC)CC2)NC(=O)NC1c1ccc(Cl)cc1 (centres undefined)	·	·	·	·	·	-15%
COc1ccc(C(=S)Nc2ccc(C)cc2)cc1	120%	i	79*	-3%	51*	7%
Cc1ccccc1C(=O)n1nc(-c2cccnc2)nc1NCc1ccc(F)cc1	·	·	·	·	·	12%
COc1ccc(N2CCN(C(=O)CCS(=O)(=O)c3ccc(OC)cc3)CC2)cc1	-2%	26%	6	·	-2	-15%
Cc1ccc(S(=O)(=O)N2CCN(C)CC2c2ccccc2)cc1 (centres undefined)	16%	35%	·	·	·	4%
COc1cc(OC)cc(-c2oc(=O)c3cc(OC)c(OC)cc3c2C#CCCCO)c1	?	?	·	·	·	-3%
O=C(Nc1ccc(Oc2ccccc2)nc1)C1CCN(Cc2cccc(F)c2)CC1	?	5%	1	4%	13	-2%
CCn1nc(/C=C/c2ccccc2)nc2c(=O)n(C)c(=O)nc1-2	-3%	12µM*	29	-2%	11	-35%
COc1ccc(S(=O)(=O)CCC(=O)N2CCN(c3ccc(C(C)=O)cc3)CC2)cc1	-11%	8.3µM*	56*	-2%	15*	-10%
SMILES	Pf growth 48h	Pf growth 96h	Shiga toxin inh	NS1 inh	Cycloheximide cs	Sm TGR inh
COc1ccc(Nc2nc(C)c3ccccc3n2)cc1	115%	3.7µM*	135*	-16%	27*	3%
Cc1nc2ccccc2nc(C)c1=NO	30%	51%	114*	-48%	51*	0%
COc1ccccc1C(=O)Nc1ccnn1C1CCN(Cc2cnc(N(C)C)s2)CC1	0%	37%	-7	2%	-2	2%
CCc1ccc(N(CC)C(=O)c2cc3c(=O)oc4ccc(C)cc4c3s2)cc1	·	·	·	·	·	0%
COc1ccc(C)cc1N(CC(=O)N1CCCCCC1)S(=O)(=O)c1ccc(C)cc1	?	?	-30	4%	7	1%
CCN(CC)CCCNC(=O)Cn1nc(N2CCN(c3ccccc3OC)CC2)ccc1=O	·	·	·	·	·	11%
N#C/C(=C\c1cccnc1)C(=O)Nc1ccccc1[N+](=O)[O-]	?	?	-14	23%	-1	-1%
COc1ccccc1-c1nnc(SCC(=O)Nc2ccccc2F)o1	·	·	·	·	·	-4%
Cc1ccc(C(=O)Nc2cc(-c3nc4cc(Cl)ccc4o3)ccc2C)c(C)c1	·	·	·	·	·	-2%
COc1cc(NC(=O)CSCC(=O)Nc2cc(OC)cc(OC)c2)cc(OC)c1	0%	54%	-4	-7%	-2	4%
N#Cc1cnn2c(N)c(-c3ccc(Cl)cc3)cnc12	40%	57%	-5	·	5	3%
COc1ccc(C(=O)COC(=O)c2cccnc2SC)cc1	34%[5.75 µM]	?	48	1%	30*	8%
COc1cccc(/C(C)=N/NC(=O)Cc2c(C)[nH][nH]c2=O)c1	4%	9%	-6	8%	5	-14%
CCC(=O)Nc1ccc2nc(SCC(=O)N3CCOCC3)sc2c1	-13%	32%	8	·	13	-4%
CCc1cc(=O)oc2cc(C)cc(OC(C)C(=O)NCCCN3CCCC3=O)c12 (centres undefined)	?	?	2	-7%	11	3%
c1ccc(COc2ccc(CNCc3cccnc3)cc2)cc1	-12%	?	20	3%	30*	7%
CCOC(=O)C1=C(C)NC(C)=C(C(=O)OCC)C1C(=O)OCC(=O)N1CCc2ccccc21	10µM*	·	39	-6%	-3	-6%
COc1ccc2[nH]cc(/C=C/c3cc[n+](C)cc3)c2c1	1µM*	0.47µM*	2	3%	-1	1%
Nc1ccccc1S[C@@H](C[N+](=O)[O-])c1ccc2c(c1)OCO2	·	·	·	-28%	·	·
CCOC(=O)c1ccc(Oc2nc(SC)nc(N(C)C)n2)cc1	?	95%	-2	-11%	-1	3%
Nc1ccc2c(c1)OCCOCCOCCOCCOCCO2	188%	5.9µM*	-10	·	18	-10%
CC(=O)N(C)C1=C(O)c2ccccc2C(=O)C1=O	4%	?	18	-2%	-5	4%
Cc1ccc(S(=O)(=O)N2CCC(=O)N(C(COCc3ccc(C(F)(F)F)cc3)Cc3ccccc3)CC2)cc1 (centres undefined)	?	7.4µM*	-14	?	6	-18%
O=C(NCC1CCCO1)c1ccc(Br)s1 (centres undefined)	18%	19%	39	-3%	8	0%
